Experimental data: PubChem BioAssay
Records with an inconclusive call do not appear. Calls of active or inactive are those of the source.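 Rule for the calls, unless noted: active = growth inhibition above 25% in both replicates, a cutoff set 3 SD above the mean; inconclusive = above 25% in only one replicate; inactive = the rest.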

How the values were obtained:
[1] = Her2 expression decrease, cell viability multiplex – SKBR3 breast tumor cells, AlphaScreen, ATP viability, primary screen (AID 461;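 active = Her2 level under about 52% in both replicate screens, with viability over 70% of control, limit read from the data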;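 for Her2 level: lower value means less Her2 protein in the cells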;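 for viability: percent of carrier control wells set as 100% viability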); conditions: SKBR3 Her2 protein level, 18-24 h, measured here: SKBR3 viability, ATP luminescence, at 10 µM
[2] = molecular target: Receptor tyrosine-protein kinase erbB-2 (Homo sapiens) (UniProt P04626); test: as above; conditions: 18-24 h, at 10 µM, stronger effect = lower value
Receptor tyrosine-protein kinase erbB-2 (Homo sapiens), sequence (P04626 whole entry, looked up): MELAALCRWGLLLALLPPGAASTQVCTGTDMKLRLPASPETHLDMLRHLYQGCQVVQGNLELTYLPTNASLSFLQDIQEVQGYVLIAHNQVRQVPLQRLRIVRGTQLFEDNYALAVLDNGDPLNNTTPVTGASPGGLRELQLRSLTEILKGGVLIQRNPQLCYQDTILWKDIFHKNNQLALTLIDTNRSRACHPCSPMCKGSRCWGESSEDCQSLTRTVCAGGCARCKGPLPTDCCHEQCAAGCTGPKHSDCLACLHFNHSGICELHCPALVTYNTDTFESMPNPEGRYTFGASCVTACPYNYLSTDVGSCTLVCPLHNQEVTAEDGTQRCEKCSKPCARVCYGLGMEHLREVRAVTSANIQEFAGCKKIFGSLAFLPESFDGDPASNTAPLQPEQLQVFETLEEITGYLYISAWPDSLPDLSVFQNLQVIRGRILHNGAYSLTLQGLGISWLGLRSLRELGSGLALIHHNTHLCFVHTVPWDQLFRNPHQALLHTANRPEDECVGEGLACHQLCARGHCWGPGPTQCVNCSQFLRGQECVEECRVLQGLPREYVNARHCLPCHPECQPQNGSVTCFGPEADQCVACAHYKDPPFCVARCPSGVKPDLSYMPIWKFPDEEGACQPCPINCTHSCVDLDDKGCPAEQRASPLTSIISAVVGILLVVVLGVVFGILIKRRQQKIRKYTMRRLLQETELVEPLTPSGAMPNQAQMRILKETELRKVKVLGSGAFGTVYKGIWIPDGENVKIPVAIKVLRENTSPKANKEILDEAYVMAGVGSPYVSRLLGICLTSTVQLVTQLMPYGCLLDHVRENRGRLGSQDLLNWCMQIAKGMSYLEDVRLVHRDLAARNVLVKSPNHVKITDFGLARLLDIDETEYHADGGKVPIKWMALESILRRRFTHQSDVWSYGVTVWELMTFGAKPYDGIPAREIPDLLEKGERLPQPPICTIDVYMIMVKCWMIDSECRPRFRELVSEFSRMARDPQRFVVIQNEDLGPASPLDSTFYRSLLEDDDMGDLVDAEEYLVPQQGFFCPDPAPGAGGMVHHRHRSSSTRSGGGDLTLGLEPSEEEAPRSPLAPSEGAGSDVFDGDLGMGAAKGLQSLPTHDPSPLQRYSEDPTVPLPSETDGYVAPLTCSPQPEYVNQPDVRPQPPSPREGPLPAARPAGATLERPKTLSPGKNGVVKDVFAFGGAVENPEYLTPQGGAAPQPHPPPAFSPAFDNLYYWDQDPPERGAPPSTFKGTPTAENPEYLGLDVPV

[3] = reduced viability of SK-BR-3 breast cancer cells – cell-based, 24 h, human, pilot screen (AID 572;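 active = viability at or below 10% of carrier control in both of two separate runs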;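 note: compound exposure lasted between 18 and 24 h rather than exactly 24 h; 100% = carrier-treated control wells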); conditions: SK-BR-3 viability, CellTiter-Glo luminescence, at 10 µM, stronger effect = lower value
[4] = HUVEC growth inhibition – cell-based, human, primary screen (AID 575;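 active = viability at or below 30% in both replicate assays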;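 note: 100% = median of untreated cell wells with 0.1% DMSO on each plate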); conditions: HUVEC proliferation, CellTiter-Glo luminescence, 72 h; at 10 µM; stronger effect = lower value
[5] = H69AR cell proliferation blockers – human, duplicate replicates, primary screen (AID 580;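 active = viability at or under a set limit in both replicates, limit being median viability minus 3 SD, cut at about 48% in these data, passing the limit was not always enough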;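 note: 100% = mean luminescence of untreated wells and 0% = no signal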); conditions: H69AR lung tumor cells viability, ATP luminescence, 72 h; at 10 µM; stronger effect = lower value
[6] = MRP1 drug-resistance reversers in H69AR cells – cell-based, doxorubicin co-treatment, pilot screen (AID 601;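 active = viability loss from added drug above about 55%, and viability with drug at most 40%, in both replicates, limit read from the data, passing the limit was not always enough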); conditions: CellTiter-Glo, 72 h, at 10 µM; for differential viability (reversal): stronger effect = higher value
[7] = yeast transport mutant growth inhibition pilot in 384-well plates, post-Golgi transport modulator project (AID 636; in the data active = inhibition above about 31%); conditions: absorbance 615 nm, about 18 h, stronger effect = higher value
[8] = growth suppression of yeast trafficking mutant, preliminary HTS, modulators of trafficking downstream of Golgi apparatus project, 1536-format plate, OD 615 nm (AID 637; in the data active = inhibition above about 30%); conditions: yeast transport mutant growth, absorbance 615 nm, 18 h; stronger effect = higher value
[9] = S. cerevisiae growth inhibition in permissive medium (OD615), pilot counter-assay for S. cerevisiae lifespan shortening project, permissive growth control (AID 705); conditions: OD615, 24 h, at 10 µM, stronger effect = higher value
[10] = S. cerevisiae growth inhibition in restrictive medium, OD615, pilot screen, restrictive growth control, yeast lifespan reduction project (AID 706;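 active = growth inhibition above a set limit, 3 SD over mean compound inhibition, in both replicates, cut at about 43% in these data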;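 note: modified DeaD lifespan yeast strain shifted to restrictive glucose medium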); conditions: OD615, 48 h, at 10 µM, stronger effect = higher value
[11] = doxorubicin toxicity protection in MRP-1 cells – H69AR cells, CellTiter-Glo, duplicate, MRP-1 activator project, pilot screen (AID 807;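 active = viability increase at or above a cutoff of the median across tested compounds plus 3 SD, cut at about 8.5% in these data, passing the limit was not always enough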;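 note: compound pretreatment 18-22 h then 72 h combined with doxorubicin; 0% = doxorubicin alone and 100% = vehicle without doxorubicin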); conditions: H69AR viability with doxorubicin, CellTiter-Glo luminescence; at 10 µM; stronger effect = higher value
[12] = viability of HCT116 without oncogenic beta-catenin – human colon tumor cells, pilot screen (AID 823;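 active = cell viability at or below a set limit in both duplicate runs, the limit being the all-compound median minus 4 SD, cut at about 23% in these data, passing the limit was not always enough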;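 note: 0% = wells killed by 20 µM Hyamine and 100% = untreated DMSO cell wells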); conditions: HCT116 beta-catenin knockout viability, CellTiter-Glo, 60 h; at 10 µM; stronger effect = lower value
[13] = viability of PTEN-null HCT116 cells – cell-based, HCT116 clonal line, CellTiter-Glo, pilot screen (AID 824;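 active = viability at or below 27.92% in each of two runs, the all-compound median minus 4 SD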;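 note: 0% = 20 µM Hyamine control and 100% = vehicle cell control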); conditions: HCT116 PTEN-deleted viability, 60 h, at 10 µM, stronger effect = lower value
[14] = RAM pathway blockade in budding yeast – dse1pr::URA3 reporter, 5-FOA selection, pilot screen (AID 869;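 active = inhibition over a set limit, the all-compound mean plus 3 SD, in both replicate runs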;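 note: 0% = DMSO wells with no growth and 100% = 10 µM 1-NA-PP1 with full growth; RAM network block rescues cells from 5-FOA so hits raise OD615 growth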); conditions: S. cerevisiae dse1pr::URA3 5-FOA growth, OD615, 2 d; at 10 µM; stronger effect = higher value; strain carries analog-sensitive mutant Cbk1 kinase
[15] = RAM signaling pathway blockade in yeast – S. cerevisiae, Pdr1DBD-CYC8 efflux-inhibited sensitized strain, primary screen (AID 1298;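 active = RAM network inhibition above 8.4% in each of two replicates, 3 SD over the compound average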;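 note: 0% = DMSO untreated cells without growth and 100% = 10 µM 1-NA-PP1 full growth; higher means more yeast growth rescued from 5-FOA killing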); conditions: S. cerevisiae cbk1-as DSE1-URA3 strain, 5-FOA growth OD615, 2 d; at 50 µM; stronger effect = higher value
[16] = H69AR cells + 2 uM doxorubicin, measured here: viability with 2 uM doxorubicin, stronger effect = lower value
[17] = H69AR cells, compound alone cytotoxicity

Row | SMILES | viability [1] [%] | Her2 level [2] | viability [3] | viability [4] | viability [5] | differential viability (reversal) ([6]; H69AR cells + 2 uM doxorubicin) | viability [6, 16] [%] | viability [6, 17] [%] | inhibition [7] | inhibition [8] | growth inhibition [9] | growth inhibition [10] | viability increase [11] | viability [12] | viability [13] | inhibition [14] | RAM network inhibition [15]
1 | CCOC(=O)N1CCN(C(=O)CSc2nnc(COc3ccccc3)o2)CC1 | 92.5 | 89.5% (inactive) | 92.5% (inactive) | 95.2% (inactive) | 97.2% (inactive) | 9.01% (inactive) | 88.2 | 97.2 | 2.67% (inactive) | -7.21% (inactive) | -8.08% (inactive) | 1.67% (inactive) | 1.41% (inactive) | 99.4% (inactive) | 100% (inactive) | -0.34% (inactive) | 7.1% (inactive)
2 | CN1CCC(NC(=O)c2cccs2)CC1 | 106 | 90% (inactive) | 106% (inactive) | 84.7% (inactive) | 91% (inactive) | 7.9% (inactive) | 83.1 | 91 | -4.13% (inactive) | 7.5% (inactive) | 9.33% (inactive) | 17.3% (inactive) | -0.16% (inactive) | 96.7% (inactive) | 94.9% (inactive) | 0.86% (inactive) | 1.18% (inactive)
3 | COc1ccc(CNc2oc(-c3ccccc3)nc2C#N)cc1 | 88.5 | 83.5% (inactive) | 88.5% (inactive) | 69.7% (inactive) | 103% (inactive) | 0.495% (inactive) | 102 | 103 | 4.27% (inactive) | -4.92% (inactive) | 0.305% (inactive) | 12.3% (inactive) | 2.09% (inactive) | 98.8% (inactive) | 98.6% (inactive) | 0.335% (inactive) | 4.07% (inactive)
4 | CCCCCOc1ccc(C2NC(=O)NC2=O)cc1 (stereo not given) | 97 | 109% (inactive) | 97% (inactive) | 102% (inactive) | 106% (inactive) | 18.2% (inactive) | 88.1 | 106 | -4.93% (inactive) | -3.5% (inactive) | -7.17% (inactive) | -19.9% (inactive) | -1.63% (inactive) | 101% (inactive) | 94.5% (inactive) | 0.245% (inactive) | 1.57% (inactive)
5 | CCOC(=O)N1CCN(C(=O)c2ccc(CS(=O)(=O)c3ccc(OC)cc3)o2)CC1 | 88 | 88% (inactive) | 88% (inactive) | 104% (inactive) | 89.2% (inactive) | -9.97% (inactive) | 99.2 | 89.2 | -4.67% (inactive) | 0% (inactive) | -12.3% (inactive) | -27.2% (inactive) | -1.05% (inactive) | 104% (inactive) | 97.4% (inactive) | -0.045% (inactive) | 4.85% (inactive)
6 | Cc1ccc(S(=O)(=O)NCCSc2nnnn2-c2ccc(C(N)=O)cc2)cc1 | 116 | 101% (inactive) | 116% (inactive) | 126% (inactive) | 101% (inactive) | -1.94% (inactive) | 103 | 101 | 0.53% (inactive) | -2.17% (inactive) | -3.29% (inactive) | -2.84% (inactive) | -1.69% (inactive) | 92.1% (inactive) | 89.8% (inactive) | -0.71% (inactive) | 1.74% (inactive)
7 | Cc1cccc(C(=O)N2CCN(C(=O)c3cccc(C)c3)C(C)C2)c1 (stereo not given) | 110 | 116% (inactive) | 110% (inactive) | 107% (inactive) | 90.3% (inactive) | 2.61% (inactive) | 87.7 | 90.3 | -1.76% (inactive) | 24.8% (inactive) | -19.2% (inactive) | -9.12% (inactive) | 0.74% (inactive) | 95.9% (inactive) | 96.2% (inactive) | 0.75% (inactive) | 0.55% (inactive)
8 | CC1CCc2nn(CC(=O)NCCN3CCCCC3C)cc2C1 (stereo not given) | 85 | 104% (inactive) | 85% (inactive) | 103% (inactive) | 90% (inactive) | -2.58% (inactive) | 92.6 | 90 | -2.18% (inactive) | 0.83% (inactive) | 0.05% (inactive) | -11% (inactive) | -1.56% (inactive) | 101% (inactive) | 98.5% (inactive) | 2.96% (inactive) | 1.89% (inactive)
9 | CCOC(=O)CN(C(=O)c1ccccc1)c1ccccc1C | 93 | 108% (inactive) | 93% (inactive) | 104% (inactive) | 109% (inactive) | 15.2% (inactive) | 94 | 109 | 0.78% (inactive) | -11% (inactive) | -12.9% (inactive) | 6.67% (inactive) | -0.66% (inactive) | 91.8% (inactive) | 94.2% (inactive) | 0.91% (inactive) | 1.96% (inactive)
10 | CCOc1ccc(S(=O)(=O)N2CCN(c3ccc(C)cc3C)CC2)cc1 | 98.5 | 114% (inactive) | 98.5% (inactive) | 90.1% (inactive) | 90.1% (inactive) | -14.9% (inactive) | 105 | 90.1 | -5.07% (inactive) | -4.67% (inactive) | 7.69% (inactive) | 5.65% (inactive) | -0.07% (inactive) | 65.6% (inactive) | 83.5% (inactive) | 2.64% (inactive) | 6.67% (inactive)
11 | O=C(Cn1cc2c(n1)CCCCC2)N1CCc2ccccc21 | 85.5 | 95.5% (inactive) | 85.5% (inactive) | 67.6% (inactive) | 87.8% (inactive) | -3.99% (inactive) | 91.8 | 87.8 | -1.33% (inactive) | -7.87% (inactive) | -4.03% (inactive) | -4.38% (inactive) | -2.66% (inactive) | 66.4% (inactive) | 81% (inactive) | 2.15% (inactive) | 1.83% (inactive)
12 | COc1ccccc1S(=O)(=O)Cc1ccc(C(=O)N2CCOCC2)o1 | 113 | 98.5% (inactive) | 113% (inactive) | 105% (inactive) | 87.6% (inactive) | -5.08% (inactive) | 92.7 | 87.6 | -2.13% (inactive) | 3.5% (inactive) | 1.17% (inactive) | -2.13% (inactive) | -2.08% (inactive) | 106% (inactive) | 97.9% (inactive) | 1.65% (inactive) | 0.78% (inactive)
13 | O=C(c1cnc2n(c1=O)CCS2)N1CCc2ccccc21 | 99.5 | 83% (inactive) | 99.5% (inactive) | 96% (inactive) | 101% (inactive) | 3.18% (inactive) | 98.1 | 101 | -2.13% (inactive) | 0.16% (inactive) | -3.25% (inactive) | -7.63% (inactive) | 0.01% (inactive) | 97% (inactive) | 102% (inactive) | 1.24% (inactive) | -0.32% (inactive)
14 | COc1ccc(S(=O)(=O)NCc2ccc3c(c2)OCO3)cc1C(=O)O | 96.5 | 84.5% (inactive) | 96.5% (inactive) | 109% (inactive) | 90.1% (inactive) | -3.31% (inactive) | 93.4 | 90.1 | -4.36% (inactive) | -0.33% (inactive) | -4.53% (inactive) | -6.08% (inactive) | -0.34% (inactive) | 96.9% (inactive) | 95.4% (inactive) | 1.89% (inactive) | 5.84% (inactive)
15 | c1ccc(-n2ncc3c(NC4CCCCCC4)ncnc32)cc1 | 83.5 | 77% (inactive) | 83.5% (inactive) | 75.2% (inactive) | 45.8% (active) | -28.2% (inactive) | 74 | 45.8 | -4.93% (inactive) | 1.67% (inactive) | -7.69% (inactive) | -4.42% (inactive) | -2.91% (inactive) | 88.4% (inactive) | 65.7% (inactive) | 1.17% (inactive) | 6.78% (inactive)
16 | COc1cccc(C2CC(c3c(Cl)cccc3Cl)n3nc(N)nc3N2)c1 (stereo not given) | 97 | 104% (inactive) | 97% (inactive) | 81.2% (inactive) | 83.6% (inactive) | 4.33% (inactive) | 79.3 | 83.6 | -4.53% (inactive) | -0.98% (inactive) | 4.74% (inactive) | 9.22% (inactive) | -0.07% (inactive) | 103% (inactive) | 91.4% (inactive) | -0.3% (inactive) | 6.92% (inactive)
17 | CC(=O)NCCc1nc2ccccc2[nH]1 | 94 | 104% (inactive) | 94% (inactive) | 91.9% (inactive) | 93.7% (inactive) | -1% (inactive) | 94.7 | 93.7 | -5.2% (inactive) | -2.33% (inactive) | -3.03% (inactive) | 6.51% (inactive) | -0.62% (inactive) | 107% (inactive) | 97% (inactive) | -0.365% (inactive) | 2.3% (inactive)
18 | Cc1cc(C)c(C#N)c(SCC(=O)Nc2ccc(S(=O)(=O)Nc3onc(C)c3C)cc2)n1 | 90.5 | 97% (inactive) | 90.5% (inactive) | 82.4% (inactive) | 87.4% (inactive) | -9.41% (inactive) | 96.8 | 87.4 | -3.73% (inactive) | 0.33% (inactive) | -1.4% (inactive) | 7.54% (inactive) | -0.72% (inactive) | 109% (inactive) | 100% (inactive) | 1.98% (inactive) | 2.19% (inactive)
19 | CC1CCc2nn(CC(=O)NCCN3CCOCC3)cc2C1 (stereo not given) | 101 | 113% (inactive) | 101% (inactive) | 98.6% (inactive) | 89.4% (inactive) | -8.26% (inactive) | 97.7 | 89.4 | -2.44% (inactive) | -2.33% (inactive) | 2.41% (inactive) | 6.26% (inactive) | 0.93% (inactive) | 108% (inactive) | 101% (inactive) | 0.965% (inactive) | 4.43% (inactive)
20 | O=C1c2ccccc2S(=O)(=O)N1CC(O)Cn1c2ccccc2c2ccccc21 (stereo not given) | 90 | 96% (inactive) | 90% (inactive) | 73.2% (inactive) | 85% (inactive) | -2.51% (inactive) | 87.6 | 85 | 99.3% (active) | 94.7% (active) | -2.73% (inactive) | 9.13% (inactive) | -1.19% (inactive) | 89.7% (inactive) | 96.3% (inactive) | 2.46% (inactive) | 0.57% (inactive)
